Reference: PubChem BioAssay AID588579 (National Center for Advancing Translational Sciences (NCATS), 2011)
Where “and” joins values, the source holds several entries; their conditions need not be identical. Identical values can stand only once. Among all 400,000 compounds or so, about 2,200 (0.55%) were called active. Not shown: some 1% with an inconclusive outcome. Calls come from the whole dose curve; as a rule, active = well fitted inhibition curve with a large enough effect; inconclusive = small, poorly fitted or top-dose-only effect, or another doubt; inactive = no such curve, though single readings can be large or run the other way. The sample as a whole holds a higher share of actives than the screen did.

What follows are compounds tested against DNA polymerase kappa (Homo sapiens) (UniProt Q9UBT6) (assay: qHTS for Inhibitors of Polymerase Kappa). Details: purified Pol kappa, fluorescent DNA synthesis assay, 10 min; series mostly up to 107 µM.
Chain of DNA polymerase kappa (Homo sapiens) (Q9UBT6 whole entry, looked up): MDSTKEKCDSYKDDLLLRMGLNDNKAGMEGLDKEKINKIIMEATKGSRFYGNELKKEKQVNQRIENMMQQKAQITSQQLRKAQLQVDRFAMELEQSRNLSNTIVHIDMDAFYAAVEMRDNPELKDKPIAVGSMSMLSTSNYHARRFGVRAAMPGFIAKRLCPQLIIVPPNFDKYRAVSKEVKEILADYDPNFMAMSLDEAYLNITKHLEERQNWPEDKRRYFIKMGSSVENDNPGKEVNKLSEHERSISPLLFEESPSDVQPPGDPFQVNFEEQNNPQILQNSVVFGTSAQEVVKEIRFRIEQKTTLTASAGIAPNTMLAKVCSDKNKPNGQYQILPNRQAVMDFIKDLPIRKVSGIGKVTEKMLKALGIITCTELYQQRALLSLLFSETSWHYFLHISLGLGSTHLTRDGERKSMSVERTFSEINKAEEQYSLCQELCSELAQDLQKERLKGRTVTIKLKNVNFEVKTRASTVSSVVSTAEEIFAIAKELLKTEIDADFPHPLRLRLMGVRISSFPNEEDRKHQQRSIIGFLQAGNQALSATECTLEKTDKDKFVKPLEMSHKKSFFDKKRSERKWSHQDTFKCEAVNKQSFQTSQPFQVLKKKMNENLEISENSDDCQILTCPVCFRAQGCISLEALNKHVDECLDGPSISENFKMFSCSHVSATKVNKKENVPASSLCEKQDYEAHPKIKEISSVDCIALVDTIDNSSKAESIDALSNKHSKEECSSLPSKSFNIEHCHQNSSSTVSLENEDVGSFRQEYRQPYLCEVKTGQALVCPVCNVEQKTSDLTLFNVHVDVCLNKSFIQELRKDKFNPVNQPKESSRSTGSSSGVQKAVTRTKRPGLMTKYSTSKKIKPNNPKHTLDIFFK
Procedure, shortened: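 Kinetic fluorescence readout at 0 and 10 min followed reaction start with substrate at 50 nM final. Beforehand, enzyme (10 nM Pol kappa) stood 15 min with compound at room temperature; buffer-only wells were negative controls.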
% is set by controls: 0 for no effect and ±100 for the full control effect; potency is the fitted concentration of half-maximal effect.

Potency, inactive:
COc1cccc(-c2cc(=O)c3cc(NC(=O)c4ccc(C)cc4)ccc3[nH]2)c1, COC(=O)N1CCC2(CCCN(c3ccncc3)C2)CC1, O=C(C[n+]1ccncc1)c1ccc2c(c1)CCCC2, Cc1nc2cnc(N3CCN(C)CC3)nc2n(C[C@H]2CCCO2)c1=O, COC1[C@H](OC(N)=O)C(O)[C@H](Oc2ccc3c(O)c(NC(=O)c4ccc(O)c(CC=C(C)C)c4)c(=O)oc3c2C)OC1(C)C (stereo partly drawn), Cc1nn2c3cc(N4CCOCC4)ccc3nc2c2ccccc12, COc1ccccc1CCn1c(=O)c(-c2cn(C)c3ccccc23)nc2cncnc21, Nc1ncnc2nnsc12, CCOC(=O)C1C/C(=C\C(C)=O)c2cccc(C(F)(F)F)c2O1 (stereo not drawn), O=C(NC(=S)Nc1ncccn1)c1ccccc1Br, O=[N+]([O-])c1ccc(/C=C/c2ccc3cccnc3c2)cc1, H-EHIPA-OH, COc1ccccc1CNc1ncncc1-c1cccnc1, CCN(CC)Cc1nc2sc(C)c(C)c2c(=O)[nH]1, C[C@@H]1O[C@@H](OC[C@H]2O[C@@H](Oc3cc(O)c4c(c3)O[C@H](c3ccc(O)c(O)c3)CC4=O)[C@H](O)[C@@H](O)[C@@H]2O)[C@H](O)[C@H](O)[C@H]1O, Nc1nc(N)c(N=O)c(N)n1, CC(C)=CCC/C(C)=C/CC/C(C)=C/CC/C(C)=C/CO, CN(Cc1ccccc1)c1ccc(/C=C/c2ccnc3ccccc23)cc1, Cc1cc2oc(=O)cc(-c3ccccc3)c2c(C)c1/C=C/c1ccc(F)cc1, CN(C)c1ccc(/C=C/c2c3ccccc3nc3ccccc23)cc1, CCOc1n[nH]c(-c2ccccc2)n1, COc1ccccc1-c1cc(NCc2cccs2)ncn1, NC(=O)C[n+]1cccc(C(N)=O)c1, CCCCOc1ccc(C(=O)NO)cc1, COc1ccc(/C=C/c2ccccn2)cc1OC, COc1c(O)c2c(=O)cc(OC)c3c4c(OC)cc(=O)c5c(O)c(OC)c6c(c(c1C[C@@](C)(O)[C@H]6C(C)=O)c23)c54, Cc1cccc(CN2Cc3cccc4c3[C@H](C=CC4)CC2=S)c1, O=C(O)c1cccc(N=NN2CCCCCC2)c1, CN=C1S/C(=C\c2c(OC)cc(OC)cc2OC)C(=O)N1C, CC1(C)N=C(SCc2ccccc2Cl)c2ccccc2N1, CC(=O)OCC(=O)C1CCC2C3CCC4=CC(=O)CC[C@@]4(C)C3CC[C@]12C (stereo partly drawn), Fc1ccc(Cl)cc1-c1nc(Nc2ccncc2)c2nccnc2n1, CC1(C)OC2CC3C4CCC5=CC(=O)CCC5(C)C4(F)C(O)CC3(C)[C@]2(C(=O)CCl)O1 (stereo partly drawn), CCOCCOC(=O)C(C)Oc1ccc(Oc2ncc(C(F)(F)F)cc2Cl)cc1 (stereo not drawn), O=c1c(-c2ccc(F)c(F)c2)nc2cncnc2n1-c1ccccc1, Cc1nc(SCC(=O)N2CCN(c3ccccc3)CC2)[nH]c(=O)c1C, CCc1nnc(NC(=O)CCC(=O)NCc2ccccc2OC)s1, CCN(C(=O)COC(=O)CCC(=O)c1cccs1)C1CCCCC1, CC(C)(C(=O)NO)c1ccccc1, Cn1cc(-c2nc3cnc(N4CCNCC4)nc3n(CCc3ccccc3)c2=O)c2ccccc21, COc1cc2nc(C#Cc3nc4cc(OC)c(OC)cc4[nH]3)[nH]c2cc1OC, CC(C)NC(=O)/C(C#N)=C\c1ccc(N(C)C)c(Br)c1, Cc1ccc(-c2nnc(Nc3ccc(C(=O)N(C)C)cc3)c3ccccc23)cc1S(N)(=O)=O, COc1ccc(CCC(=O)c2c(O)cc(OC3OC(CO)C(O)C(O)C3O[C@@H]3OC(C)C(O)C(O)C3O)cc2O)cc1O (stereo partly drawn), CCN1CCN(c2ccc(/C=C/c3ccnc4ccccc34)cc2)CC1, Cc1cc[n+](C2CCCCC2)cc1, CCOC(=O)c1ccc(-c2ccc(/C=C(\C#N)C(=O)Nc3ccc(OCC)cc3)o2)cc1, COc1ccc(CC(=O)Nc2sc(Cc3ccccc3)c(C)c2C(N)=O)cc1, COc1ccc(-c2nc3cnc(OC)nc3n(Cc3ccc(F)cc3)c2=O)cc1, Cc1ccccc1NC(=O)CN1C(=O)C(C)(C)c2ccccc21, Clc1ccccc1CSc1nncn2c1cc1occc12, C=C[C@](C)(O)CCC1C(=C)CCC2[C@@](C)(CO)CCC[C@@]12C (stereo partly drawn), N#Cc1ccccc1-c1ccc2ncnc(NCc3cccnc3)c2c1, CSc1n[nH]c(-c2ccco2)n1, CN1CCN(/[N+]([O-])=N/Oc2ccc([N+](=O)[O-])cc2[N+](=O)[O-])CC1

Potency, active:
O=C(/C=C/c1ccco1)NC(=S)Nc1ccccc1Br 50.1 µM, O=c1nc2s/c(=C\c3ccco3)c(=O)n2nc1Cc1ccccc1 31.6 µM, Cc1ccccc1NC(=O)CN1C(=O)N/C(=C\c2cccn2-c2cccc(C(=O)O)c2)C1=O 14.1 µM, COc1ccc2[nH]c3c(C)c4cc[n+](C)cc4c(C)c3c2c1 2.38 µM and 11.2 µM, COc1ccc(Br)cc1/C=N/Nc1ccc(S(=O)(=O)Nc2ccccc2C(=O)O)cc1[N+](=O)[O-] 39.8 µM, Nc1ccc2nc3c(=O)[nH]c(=S)[nH]c3nc2c1 2.24 µM, CN(c1ccccc1)S(=O)(=O)c1ccc(Cl)c(C(=O)OCC(=O)NCc2ccco2)c1 79.4 µM, COc1c(O)cc2oc(-c3ccc(O)c(O)c3)cc(=O)c2c1O 5.01 µM and 752 nM, COC1=C/C(=C/c2c(N)n3nc(CC(=O)N4CCOCC4)sc3nc2=O)C=CC1=O 79.4 µM, O=C(O)c1c(Br)c(Br)c(Br)c(Br)c1C1c2ccc(O)cc2Oc2cc(O)ccc21 1.12 µM, CN(CCOc1ccccc1)C(=O)c1cc(-c2ccco2)nc2ccccc12 79.4 µM, N#Cc1c(N2CCCCC2)nc(N)c2c(N)nc(SCC(=O)O)cc12 39.8 µM, CO/N=C(\C(=O)N[C@@H]1C(=O)N2C(C(=O)O)=C(COC(C)=O)CS[C@H]12)c1csc(N)n1 (stereo in doubt) 35.5 µM and 79.4 µM and 39.8 µM, COc1ccc(C2=Nn3c(nnc3-c3ccccc3OC)SC2)cc1OC1CCCC1 39.8 µM, OCCNc1ncnc2oc(-c3ccco3)c(-c3ccco3)c12 11.2 µM, COCCNC(=O)Nc1ccc2nc(-c3ccco3)c(-c3ccco3)nc2c1 3.16 µM

activity, negative = inhibition, inactive:
CC(=O)/C(C)=N\O -8.23% [at 19.4 µM], C=C1C([C@@]2(C)C(OC(C)=O)CC(=O)O[C@@](C)(COC(C)=O)C2CC(=O)OC)C(OC=O)C(OC(=O)C(O)C(C)CC)[C@]2(C)C(c3ccoc3)CC(=O)C12O (stereo partly drawn) -17.9% [at 60.1 µM], CC1(C)OC2CC(=O)OC[C@@]23C1CC(=O)[C@]1(C)C3CC[C@@]2(C)C(c3ccoc3)OC(=O)C3O[C@@]321 (stereo partly drawn) -9.63% [at 60.1 µM], NC(=O)c1sc(-c2ccsc2)cc1N 7.11% [at 19.4 µM], Cc1cn([C@H]2CC(F)[C@@H](CO)O2)c(=O)[nH]c1=O (stereo partly drawn) -4.8% [at 19.4 µM], Oc1ccc(-c2c(-c3ccccc3)nn3c(C(F)(F)F)cc(C(F)(F)F)nc23)cc1 -10.8% [at 12 µM], C=CCC1CCC(=O)N2CCCC12 (stereo not drawn) -5.47% [at 158 µM], C=C1C(=O)C23C(O)C1CCC2[C@]12COC3(O)C(O)C1C(C)(C)CC[C@H]2O (stereo partly drawn) -19.2% [at 60.1 µM], O=C1C(c2[nH]c3ccccc3c2O)=Nc2ccccc21 -10.8% [at 19.4 µM], CCC(CCC(C)C1CCC2C3CC=C4CC(O)CC[C@@]4(C)C3CC[C@@]12C)C(C)C (stereo partly drawn) 8.1% [at 19.4 µM], CCN(Cc1ccncc1)C(=O)[C@@H](CO)c1ccccc1 -2.15% [at 12 µM] and -8.7% [at 19.4 µM], O=C(c1cnccn1)N1CCC2(CCN(Cc3cc(C(F)(F)F)cc(C(F)(F)F)c3)CC2)CC1 -13.8% [at 60.1 µM]
